The record followed here is PubChem BioAssay (NCI).

SMILES strings stand for the structures. The panel holds about 83,000 compounds, 20% with a hit somewhere; the sample as a whole holds those more often.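 Percent growth is the endpoint: 0 to 100 indicates growth inhibition (40 means 60% inhibition), 0 means no net growth, and negative values indicate cell death.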 Values without a mark were called inactive. Calls of active or inactive are those of the source. Rule for the calls: active = growth percent below 10; inactive = the rest.

The assay relates to MDA-MB-468 breast. The assay can be described thus: NCI-60 one-dose screen, 48 h (100 = growth as untreated, 0 = no growth, -100 = all killed). The settings on record: 10 µM unless noted.
As to `C=C1C(=O)O[C@H]2[C@H]1CC/C(COC(=O)N[C@@H](Cc1c[nH]c3ccccc13)C(=O)OC)=C\CC[C@@]1(C)O[C@@H]21`, the growth is -16.4% (active).

`CCN(CC)CCOc1ccc(/C(=C(\C)c2ccc(F)c(OC)c2)c2ccc(Cl)cc2)cc1`: the growth was -15.7% (active).

Consider `Brc1ccccc1Nc1ccc2nnc(-c3ccncc3)n2n1`, for which the growth is 85.3%.

In the case of `Cc1ccc(NC(=O)CNc2cc(C(N)=O)cc(F)c2C)c(Cl)c1`, the growth is 105%.

Turning to `C=C1CCC2C(C)(CO)C(O)CCC2(C)C1CC(NCc1ccccc1)C1=CCOC1=O` (stereo not given), the growth is 98.9%.

With `CCOC(=O)/C(=C\c1ccc(-c2ccccc2)cc1)C(C)=O`, the growth is 95%.

Regarding `CC[C@]12C=CCN3CC[C@@]4(c5ccc(OC)cc5N(C)[C@H]4[C@@](O)(C(=O)OC)[C@@H]1OC(=O)CCN1CCc4ccccc4C1)[C@@H]32`, the growth was 69.7%.

For `Nc1nc(N)c2c(n1)NC(c1ccc3c(c1)OCO3)CC(c1cccc(Nc3ccncc3)c1)=N2` (stereo not given), the growth was 62.7%.

`COc1ccc(NC2=C(Cl)C(=O)c3nc(C)ccc3C2=O)cc1OC`: the growth was 58.1%.

Regarding `CC(=O)c1ccc(Nc2nc(SCC(C)C)nc(-c3ccc(F)cc3)c2C#N)cc1`, the growth was 118%.

As to `CCOC(=O)c1c(NC(=O)c2ccccc2)sc2c(O)c(CN(CC)CC)ccc12`, the growth was -2.82% (active).

As for `O=C(NC(=S)Nc1ccccn1)c1ccccc1`, the growth is 45.1%.

With `COc1ccc2c(c1)oc1c3[nH]c4ccccc4c3c3c(c21)C(=O)N(O)C3=O`, the growth was -17.7% (active).

On to `C=CCn1c(SCC(=O)Nc2ccc(C(=O)/C=C/c3cc(OC)c(OC)c(OC)c3)cc2)nnc1-c1c[nH]c2ccccc12`, for which the growth was 37%.

In the case of `O=C(O)COc1ccc([N+](=O)[O-])cc1Cl`, the growth was 104%.

`O=C1c2cc([N+](=O)[O-])ccc2-c2cc(Cl)c(NC(=O)C(F)(F)F)cc21`: the growth was -17.9% (active).

Regarding `COC(=O)/C=C/C(=O)NC(N)=O`, the growth is 90.8%.

Turning to `CC(=S)NC(=O)C(=O)/C=C1/NC(=O)C(=O)S1`, the growth is 102%.

`COC(=O)c1ccc(C2Nc3ccc(S(=O)(=O)Nc4ccc(C)c(C)c4)cc3C3OCCC23)cc1` (stereo not given): the growth is 54.7%.

As to `CCC(C)(C)C(=O)O[C@H]1C[C@@H](C)C=C2C=C[C@H](C)[C@H](CC[C@@H]3C[C@@H](O)CC(=O)O3)[C@H]21`, the growth is 52.6%.

Turning to `CO[C@H]1/C=C/C=C/C=C/C[C@H](OC(=O)[C@@H](C)NC(=O)C2CCCCC2)[C@H](C)[C@@H](O)/C(C)=C\CCC2=CC(=O)C=C(NC(=O)C1)C2=O`, the growth is -40.9% (active).

Turning to `COc1ccc(Br)c2ccccc12`, the growth is 100%.

On to `N#Cc1nn(-c2cc(=O)[nH]c3ccc(Cl)cc23)c(N)c1C#N`, for which the growth was 110%.

Regarding `CN(C)C[C@@H]1CCn2cc(c3ccccc32)C2=C(C(=O)NC2=O)c2cn(c3ccccc23)CCO1`, the growth was 23.3%.

On to `COc1cc2c(Oc3ccc(NC(=O)C4(C(=O)Nc5ccc(F)cc5)CC4)cc3F)ccnc2cc1OCCCN1CCOCC1`, for which the growth is 12.1%.
